Experimental data: PubChem BioAssay
Calls of active or inactive are those of the source.

Experiments:
[1] = compounds binding Alexa647 anti-His antibody – biochemical, small-molecule microarray, 635 nm fluorescence, artefact control for SMM control protein annotation, primary screen (AID 1128); settings: higher = more signal;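 further: score merges feature fluorescence with signal-to-noise for each printed compound spot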
[2] = test system: Human papillomavirus type 1a E7 protein (residues 1-88); assay: HPV1a E7 small-molecule binders, primary screen, biochemical, small-molecule microarray, residues 1-88, 635 nm (AID 1129); settings: small-molecule microarray binding, fluorescence 635 nm; higher = more signal
[3] = molecular target: Focal adhesion kinase 1 (Homo sapiens) (UniProt Q05397); assay: PTK2 protein binding on printed compound slides – biochemical, small-molecule microarray, 635/667 nm fluorescence, BSA, DTT, primary screen (AID 1130); settings: 635 nm fluorescence, higher = more signal;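 further: composite of spot emission at 667 nm and signal to noise over triplicate slides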
Focal adhesion kinase 1 (Homo sapiens), sequence (Q05397 whole entry, looked up): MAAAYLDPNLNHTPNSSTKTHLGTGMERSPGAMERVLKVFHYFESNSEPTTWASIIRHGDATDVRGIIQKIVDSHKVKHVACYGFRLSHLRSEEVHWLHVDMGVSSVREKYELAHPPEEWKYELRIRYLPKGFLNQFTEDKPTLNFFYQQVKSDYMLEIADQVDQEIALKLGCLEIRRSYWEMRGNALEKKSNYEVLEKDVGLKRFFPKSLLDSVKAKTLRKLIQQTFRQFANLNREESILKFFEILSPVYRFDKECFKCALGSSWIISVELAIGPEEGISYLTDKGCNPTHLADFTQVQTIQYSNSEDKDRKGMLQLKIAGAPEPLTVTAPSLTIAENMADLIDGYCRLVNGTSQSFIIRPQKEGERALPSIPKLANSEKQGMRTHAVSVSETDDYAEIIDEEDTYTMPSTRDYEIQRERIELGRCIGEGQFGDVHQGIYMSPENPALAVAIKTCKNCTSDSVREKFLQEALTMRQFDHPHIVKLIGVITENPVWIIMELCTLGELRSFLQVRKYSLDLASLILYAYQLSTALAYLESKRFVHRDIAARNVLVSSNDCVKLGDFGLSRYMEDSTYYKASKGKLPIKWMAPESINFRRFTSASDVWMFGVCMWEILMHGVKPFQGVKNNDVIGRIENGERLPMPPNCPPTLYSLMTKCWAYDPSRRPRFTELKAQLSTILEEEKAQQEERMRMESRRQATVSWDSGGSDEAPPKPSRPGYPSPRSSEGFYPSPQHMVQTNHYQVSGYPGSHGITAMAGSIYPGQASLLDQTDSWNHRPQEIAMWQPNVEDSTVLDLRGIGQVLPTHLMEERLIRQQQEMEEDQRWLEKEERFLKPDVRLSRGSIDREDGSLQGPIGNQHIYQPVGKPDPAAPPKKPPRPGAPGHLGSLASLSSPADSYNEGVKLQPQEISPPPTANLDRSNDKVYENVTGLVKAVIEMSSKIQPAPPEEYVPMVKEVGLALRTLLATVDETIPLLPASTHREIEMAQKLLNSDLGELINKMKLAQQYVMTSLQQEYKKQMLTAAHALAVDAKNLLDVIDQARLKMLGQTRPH

[4] = test system: Fibrinogen (Alexa647-labelled); assay: Alexa647-fibrinogen binding to printed small molecules – biochemical, small-molecule microarray, 635/667 nm fluorescence, artefact control for SMM control-protein annotation, profiling panel (AID 1131); settings: fibrinogen-A647 binding fluorescence, higher = more signal;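 further: z-score merges 667 nm fluorescence with per-spot signal-to-noise over triplicate slides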
[5] = molecular target: Follistatin (Homo sapiens) (UniProt P19883); assay: FST protein binding to printed compounds – biochemical, small-molecule microarray, 635/667 nm fluorescence, primary screen (AID 1132); settings: 635 nm fluorescence, higher = more signal
Follistatin (Homo sapiens), sequence (P19883 whole entry, looked up): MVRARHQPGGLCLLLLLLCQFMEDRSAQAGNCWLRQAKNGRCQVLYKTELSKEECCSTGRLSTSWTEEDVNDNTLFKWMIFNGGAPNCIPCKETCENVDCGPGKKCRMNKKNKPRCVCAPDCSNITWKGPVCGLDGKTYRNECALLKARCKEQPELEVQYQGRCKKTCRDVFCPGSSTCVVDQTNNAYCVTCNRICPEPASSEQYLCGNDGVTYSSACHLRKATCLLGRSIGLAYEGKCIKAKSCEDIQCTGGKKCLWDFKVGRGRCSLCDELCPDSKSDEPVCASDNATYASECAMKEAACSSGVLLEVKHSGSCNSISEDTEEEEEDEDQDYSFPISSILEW

[6] = molecular target: Fibroblast growth factor 2 (Homo sapiens) (UniProt P09038); assay: basic fibroblast growth factor binding to printed compounds – biochemical, small-molecule microarray, 635/667 nm fluorescence, primary screen (AID 1133); settings: FGF2, fluorescence 635/667, higher = more signal
Fibroblast growth factor 2 (Homo sapiens), sequence (P09038 whole entry, looked up): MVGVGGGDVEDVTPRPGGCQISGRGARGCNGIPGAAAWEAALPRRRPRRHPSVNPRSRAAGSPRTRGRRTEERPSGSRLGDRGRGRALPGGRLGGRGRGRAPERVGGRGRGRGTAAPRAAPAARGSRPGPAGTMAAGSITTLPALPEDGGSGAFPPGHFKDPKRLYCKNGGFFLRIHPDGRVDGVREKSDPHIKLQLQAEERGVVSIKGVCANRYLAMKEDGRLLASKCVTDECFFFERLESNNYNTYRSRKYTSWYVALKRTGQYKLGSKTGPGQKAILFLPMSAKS

[7] = JC-1 mitochondrial potential readout, lung cancer cells – cell-based, A549, JC-1 fluorescence, basal, 24 h, 100 nL, profiling panel (AID 1138); settings: higher = more signal;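 further: A549 lung adenocarcinoma cells under basal conditions with no added stimulus; test concentration not given here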
Lefty1 = Lefty1 protein binding to printed compounds – biochemical, small-molecule microarray, 635/667 nm fluorescence, primary screen (AID 1139); settings: fluorescence 635/667, higher = more signal
[8] = test system: wheat germ agglutinin (Triticum aestivum), Alexa647-labelled; assay: Alexa647-WGA lectin binding to printed small molecules – biochemical, small-molecule microarray, 635/667 nm fluorescence, artefact control for SMM control-protein annotation, profiling panel (AID 1140); settings: WGA-A647 binding, 635 nm fluorescence, higher = more signal;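 further: score merges 667 nm feature emission with signal to noise over triplicate slides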
[9] = molecular target: Luciferin 4-monooxygenase (Photinus pyralis) (UniProt P08659); assay: inhibition of purified Photinus pyralis luciferase – biochemical, luminescence, purified enzyme, 2006 set, primary screen (AID 1141); settings: purified firefly luciferase, SteadyGlo luminescence, 30 min; higher = more signal, called active from +8 up or from −8 down;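 further: cell-free assay with purified firefly luciferase at 100 ng per well in PBS; test concentration not given here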
Luciferin 4-monooxygenase (Photinus pyralis), sequence (P08659 whole entry, looked up): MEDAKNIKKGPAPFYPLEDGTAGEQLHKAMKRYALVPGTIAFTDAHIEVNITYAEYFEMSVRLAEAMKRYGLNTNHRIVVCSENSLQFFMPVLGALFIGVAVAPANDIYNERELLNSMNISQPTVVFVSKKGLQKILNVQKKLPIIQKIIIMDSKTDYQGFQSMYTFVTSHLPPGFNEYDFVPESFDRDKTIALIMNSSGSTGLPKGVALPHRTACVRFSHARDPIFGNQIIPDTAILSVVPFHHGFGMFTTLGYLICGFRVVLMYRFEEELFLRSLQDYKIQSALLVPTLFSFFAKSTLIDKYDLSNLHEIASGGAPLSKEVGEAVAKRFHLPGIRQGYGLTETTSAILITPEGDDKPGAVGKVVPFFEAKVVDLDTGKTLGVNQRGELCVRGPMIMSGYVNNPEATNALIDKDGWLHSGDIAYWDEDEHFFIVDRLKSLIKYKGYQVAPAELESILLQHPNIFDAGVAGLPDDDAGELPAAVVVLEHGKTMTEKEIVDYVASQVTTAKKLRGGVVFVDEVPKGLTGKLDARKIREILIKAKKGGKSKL

Row | Structure (SMILES) | composite z-score [1] | composite z-score [2] | composite z-score [3] | composite z-score [4] | composite z-score [5] | composite z-score [6] | z-score [7] | composite z-score (Lefty1) | composite z-score [8] | z-score [9]
1 | O=C(CS)NCCCCCCNC(=O)[C@@H]1C[C@@H]2C(=O)N3CCC[C@H]3C(=O)N2[C@@H]1c1cccc(OCCO)c1 | 0.824 | 1.13 | 0.459 | 0.642 | 1.1 | 1.59 | 0.503 | 0.361 | 0.832 | -0.681 (inactive)
2 | CCOC(=O)C1=CC[C@@H](c2ccccc2)N(S(=O)(=O)c2ccc(C)cc2)C1 | -0.416 | 0.968 | 0.478 | -0.364 | 0.736 | -0.103 | 0.747 | -0.34 | 0.564 | 0.731 (inactive)
3 | O=C1NC(=O)C2C1C=CC(C(O)c1ccc3c(c1)OCO3)N2Nc1ccccn1 (stereo not given) | 0.942 | 0.256 | 0.0543 | 0.646 | 1.32 | 0.133 | 0.992 | 0.146 | 1.01 | -0.716 (inactive)
4 | COCCOC(=O)N1C(=O)[C@@]2(c3cc(C#CC4=CCCCC4)ccc31)[C@H](c1ccc(O)cc1)N1[C@H](c3ccccc3)[C@H](c3ccccc3)OC(=O)[C@H]1[C@@H]2C(=O)Nc1nc2ccccc2s1 | 0.494 | 1.21 | 0.822 | 0.93 | 0.862 | 1.08 | -1.94 | 1.52 | 0.657 | -0.946 (inactive)
5 | C=C(/C(=C/C[C@@H](OC(=O)c1ccncc1)c1ccc(OCCO)cc1)c1cc(C(=O)OC)ccc1OC)C(C)C | 0.217 | 1.19 | -0.4 | 0.135 | 0.623 | 0.417 | 0.628 | 0.632 | 0.592 | -0.467 (inactive)
6 | C=C(CCCC)/C(=C/C[C@@H](OC(=O)c1ccncc1)c1cccc(OCCO)c1)c1cnc2ccccc2c1 | 0.65 | 0.539 | 0.0663 | 0.832 | 1.5 | 1.74 | 1.14 | 1.6 | 0.871 | -1.63 (inactive)
7 | COc1ccc([Si](C)(C)[C@H]2[C@H](CCO)O[C@@]3(C(=O)N(Cc4cccc(N5CCCCC5=O)c4)c4ccccc43)[C@@H]2C)cc1 | 1.16 | 1.15 | 0.362 | 0.848 | 1.26 | 0.403 | 0.589 | 1.06 | 0.418 | -1.34 (inactive)
8 | CC(C)C[C@@H]1NC(=O)[C@H]2C[C@@H](C(=O)NCCCCCC[N+](C)(C)C)[C@@H](c3cccc(OCCO)c3)N2C1=O | 2.76 | 0.381 | 0.125 | -1.08 | 1.43 | 1.01 | -0.525 | 0.691 | 0.432 | 0.579 (inactive)
9 | C=CCN1Cc2ccccc2C[C@@]2(N=C(c3ccc(OCCCO)cc3)O[C@H]2c2ccccc2)C1=O | 0.69 | 1.24 | 0.649 | 0.801 | 0.749 | 0.955 | 0.943 | 0.0744 | 0.98 | -0.668 (inactive)
10 | COCCCNC(=O)[C@]1(Cc2ccccc2CN=[N+]=[N-])N=C(c2ccc(OCCCO)cc2)O[C@@H]1c1ccccc1 | 2.83 | 1.19 | 0.306 | 0.985 | 0.547 | -0.0864 | 1.06 | 0.0167 | 0.643 | 0.505 (inactive)
11 | C=CC1c2cc(O)c(OC)cc2CCN1Cc1sc2ccccc2c1Cl (stereo not given) | 0.13 | 0.696 | -0.025 | 0.863 | 1.28 | -0.416 | -0.68 | 0.188 | 0.983 | -0.707 (inactive)
12 | O=c1cccc(-c2cccc(Cl)c2)o1 | 0.417 | 1.11 | 0.682 | 0.2 | -0.0992 | -0.332 | 0.0374 | -0.014 | 0.11 | 0.672 (inactive)
13 | CCOc1cc(C(O)C2C=CC3C(=O)N(C4CCCCC4)C(=O)C3N2Nc2ccc(OC)cc2)ccc1O (stereo not given) | 0.675 | 1.19 | 0.903 | 0.705 | 0.846 | -0.0785 | 0.786 | 0.225 | 0.686 | -0.0537 (inactive)
14 | Cc1ccc(F)cc1S(=O)(=O)N[C@@H]1CCN(Cc2ccc(Oc3ccccc3)cc2)C1 | 0.258 | -0.922 | -0.271 | 0.738 | 1.03 | 0.424 | 0.663 | 1.09 | 0.853 | 0.453 (inactive)
15 | C[C@]12C(=O)N(CCCCCCO)[C@@H]3C(=O)N(c4ccc(Cl)cc4)CC=CC31O[C@@H]1/C=C\CCCOC(=O)C12 (stereo not given in full) | 0.0039 | -0.401 | 0.657 | -2.42 | -0.448 | -1.12 | 0.846 | -0.408 | 0.608 | -1.64 (inactive)
16 | O=C1O[C@@H](c2ccccc2)[C@@H](c2ccccc2)N2[C@@H](c3ccccc3OCCO)[C@]3(C(=O)Nc4ccc(C#CCCO)cc43)[C@@H](C(=O)N3CCN(c4ncccn4)CC3)[C@H]12 | 1.72 | 1.19 | 0.747 | 0.946 | 0.389 | -0.0344 | 0.679 | 0.081 | 0.65 | 0.27 (inactive)
17 | CCOC(=O)C[C@H]1[C@H](OC(=O)c2ccc(-c3ccccc3)cc2)[C@@H](NC(=O)c2ccc3ccccc3n2)c2cc(OCCCO)ccc2N1C(=O)c1ccccc1 | 1.14 | 1 | 0.059 | 0.702 | 0.779 | 0.736 | -0.332 | 0.815 | 0.262 | 0.371 (inactive)

Row | Structure (SMILES) | composite z-score [1] | composite z-score [2] | composite z-score [3] | composite z-score [4] | composite z-score [5] | composite z-score [6] | z-score [7] | composite z-score (Lefty1) | composite z-score [8] | z-score [9]
18 | CCCCN1CC=CC23O[C@@H]4C=CCOC(=O)[C@@H]4[C@H]2C(=O)N(C(C)CO)[C@@H]3C1=O (stereo not given in full) | -0.461 | -1.01 | -0.243 | -1.32 | -1.55 | -0.588 | -0.414 | -1.56 | -1.02 | -0.313 (inactive)
19 | C=CCNC(=O)[C@H]1[C@@H]2C(=O)O[C@@H](c3ccccc3)[C@@H](c3ccccc3)N2[C@@H](c2ccccc2OCCO)[C@]12C(=O)N(C(=O)OCCOC)c1ccc(C#CC3=CCCCC3)cc12 | 0.108 | 1.24 | 0.369 | 0.975 | 1.21 | 0.685 | -0.295 | 0.885 | 0.993 | -1.48 (inactive)
20 | C=CCOC(=O)[C@H]1[C@@H]2C(=O)O[C@@H](c3ccccc3)[C@@H](c3ccccc3)N2[C@@H](c2ccc(OCCOC(=O)[C@H]3C[C@H]4C(=O)N[C@@H](CCCC[N+](C)(C)C)C(=O)N4[C@H]3c3cccc(OCCO)c3)cc2)[C@]12C(=O)Nc1ccc(I)cc12 | 1.21 | 0.915 | 0.293 | 0.82 | 1.34 | 1.7 | -1.45 | 0.761 | 0.19 | -0.678 (inactive)
21 | Cc1ccc(S[C@]2(C(=O)NC(C)C)CC(=O)N(C3Cc4ccccc4C3)[C@@H]2c2ccc(CO)cc2I)cc1 | -0.641 | -0.597 | -0.602 | -0.779 | -0.172 | 0.188 | 1.37 | -2.2 | -0.412 | 0.507 (inactive)
22 | O=C1O[C@@H](c2ccccc2)[C@@H](c2ccccc2)N2[C@@H](c3ccccc3OCCO)[C@]3(C(=O)Nc4ccc(C#CCCO)cc43)[C@@H](C(=O)Nc3nc4ccccc4s3)[C@H]12 | 2.3 | 1.21 | 0.487 | 0.956 | 1.33 | 0.737 | -2.04 | 1.55 | 1.23 | -0.778 (inactive)
23 | NC(=O)N1C(=O)C2C(C1=O)C1C=C(CCCO)C2C(c2cccs2)N1Cc1cc2c(cc1Br)OCO2 (stereo not given) | 2.23 | -0.212 | 1.67 | 0.87 | 0.192 | -0.681 | 0.707 | 0.574 | 0.851 | -0.062 (inactive)
24 | C[C@]1(C(=O)O)c2ccccc2C(=O)N(Cc2ccccc2)[C@H]1c1ccc(CO)cc1 | -1.17 | -2.07 | 0.343 | -2.48 | -0.828 | -1.33 | 0.686 | -2.05 | -1.37 | -0.84 (inactive)
25 | CN(C)CCCNC(=O)[C@@H]1c2ccccc2C(=O)N(CC23CC4CC(CC(C4)C2)C3)[C@H]1c1ccc(CO)cc1 | 2.44 | 1.27 | 0.0169 | 0.954 | 1.21 | 0.788 | 1.36 | 1.26 | 0.665 | 0.717 (inactive)
26 | C=CC[C@H](OC(=O)Nc1ccc(OC)cc1)c1ccc(O)c2ccccc12 | 1.15 | 1.16 | 0.531 | 0.305 | 1.3 | 1.64 | -1.43 | 0.907 | 0.616 | -6.26 (inactive)
27 | CN(C)C(=O)[C@]1(CCC(=O)OC(C)(C)C)N=C(c2ccc(OCCCO)cc2)O[C@@H]1c1ccccc1 | 2.57 | 1.27 | 0.712 | 0.97 | 0.562 | 0.399 | 1.58 | -0.781 | 0.448 | -1.41 (inactive)
28 | C=CC[C@]1(C(=O)N(C)C)N=C(c2ccc(OCCCO)cc2)O[C@H]1c1ccccc1N=[N+]=[N-] | 2.04 | 1.22 | 0.264 | 1.02 | 0.899 | -0.267 | 1.08 | -0.0297 | 1.25 | -9.41 (active)
29 | CN1C(=O)[C@@]2(CCS(=O)(=O)c3ccccc3)N=C(c3ccc(OCCCO)cc3)O[C@H]2c2ccccc21 | 3.54 | 1.26 | 0.582 | 0.974 | 1.29 | 0.394 | 1.15 | 0.358 | 1.01 | -0.899 (inactive)
30 | CCOC(=O)C[C@H]1[C@H](OC(=O)c2ccccc2-c2ccccc2)[C@@H](NC(=O)CC(C)C)c2cc(OCCCO)ccc2N1C(=O)c1ccc2ccccc2n1 | -0.123 | 0.304 | 0.162 | 0.335 | 0.323 | 0.318 | 0.488 | 0.76 | 0.152 | 0.365 (inactive)
31 | COC(=O)C1(Cc2ccccc2)C=C2C(=C(c3ccccc3)C(=O)C2C)CN1 (stereo not given) | 1.76 | 1.11 | -0.0788 | 0.152 | -0.111 | 0.404 | 0.408 | -0.586 | 0.943 | 1.98 (inactive)
32 | CC(CO)N1C(=O)[C@@H]2C3C(=O)OCCC/C=C\[C@H]3OC23C=CCN(Cn2nnc4ccccc42)C(=O)[C@@H]13 (stereo not given in full) | 3.15 | -0.589 | -0.923 | -0.326 | -0.171 | -0.614 | 0.918 | -0.13 | -0.276 | 0.196 (inactive)
33 | C=CCN1C(=O)[C@]2(CC=C)N=C(c3ccc(OCCCO)cc3)O[C@@H]2c2ccccc21 | 3.19 | 1.16 | 0.496 | 0.297 | 1.39 | 1.56 | -0.998 | 0.768 | 1.14 | -3.31 (inactive)
